Experiment [1] deals with Estrogen receptor (Homo sapiens) (UniProt P03372). As to the kind of experiment: qHTS assay for small molecule antagonists of estrogen receptor alpha signaling (AID 588513; active = well fitted curve in the direction sought with a large enough effect in the signal ratio, with a control signal flat, not every such curve was filed as active; the % refers to the signal ratio; note: % is set by controls: 0 for no effect and ±100 for the full control effect). In a few lines: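 Cells were plated at 5000/well and incubated 4 h at 37 C. Compounds were added as 1:2 dilution series, duplicates. 17-beta-estradiol (0.5nM final) was added for 18 h before CCF4 detection.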

Experiment [2] shares this target. As to the kind of experiment: qHTS assay for small molecule agonists of estrogen receptor alpha signaling (AID 588514; calls by dose curve; note: nearly all actives have a fitted effect of over 70% in size; note: potency is the fitted concentration of half-maximal effect;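 for activation: 0% = vehicle only and 100% = reference agonist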). In a few lines: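 EC50 and efficacy came from Hill fits of beta-lactamase reporter signal (CCF4 dye, 2 h at room temperature) scaled between DMSO and 20 nM 17-beta-estradiol. Agonist mode: HEK293 ER-alpha-UAS-bla cells in charcoal/dextran-stripped serum medium, 18 h compound exposure at 37 C.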
(In general: qHTS replaces the single test concentration by a dilution series.)

Experiment [3] deals with Glucocorticoid receptor (Homo sapiens) (UniProt P04150). As to the kind of experiment: qHTS assay for small molecule agonists of glucocorticoid receptor signaling (AID 588532; active = well fitted curve in the direction sought with a large enough effect in the signal ratio, with a control signal flat; the % refers to the signal ratio;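 note: 100% = dexamethasone at 0.1 µM and 0% = DMSO only wells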). The conditions noted are these: HeLa MMTV-bla, beta-lactamase ratio, agonist, 18 h; stronger effect = higher value; percent of dexamethasone control, DMSO zero. In a few lines:
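Using MMTV-bla HeLa cells in medium with 1% stripped FBS and 25 mM HEPES, compounds were titrated and incubated overnight-length (18 h). Beta-lactamase cleavage of CCF4 was quantified by dual-emission fluorescence.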

Experiment [4] has the same target. As to the kind of experiment: qHTS assay for small molecule antagonists of glucocorticoid receptor signaling (AID 588533; active = well fitted inhibition curve with a large enough effect in the signal ratio, with a control signal flat, not every such curve was filed as active; the % refers to the signal ratio;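 note: cells stimulated with 2 nM dexamethasone as agonist; % is set by controls: 0 for no effect and ±100 for the full control effect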). The procedure, abridged: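 Antagonist-mode qHTS: compound titrations added to GRE-bla HeLa cells, then dexamethasone 2 nM final; 18 h, 37 C. CCF4 FRET fluorescence normalized to dexamethasone and DMSO; IC50 from Hill fit.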
Experiment [5] is described as follows: qHTS assay for small molecule antagonists of peroxisome proliferator-activated receptor delta signaling (AID 588535; active = well fitted inhibition curve with a large enough effect in the signal ratio, with a control signal flat, not every such curve was filed as active; the % refers to the signal ratio;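 for max response: cells co-treated with a PPAR-delta agonist as stimulator during compound exposure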). The conditions noted are these: HEK293T PPARd-UAS-bla, beta-lactamase FRET ratio, 18 h; 460 nm channel. The procedure, abridged:
(§1)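 Titrations were run on PPAR-delta-UAS-bla HEK293T cells in charcoal/dextran-stripped serum, incubated 18 h at 37 C. CCF4 fluorescence (460/530 nm) after 2 h RT; Hill equation yields IC50 and maximal response.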

For experiment [6], the target named is Peroxisome proliferator-activated receptor delta (Homo sapiens) (UniProt Q03181). Described as above. The procedure, abridged: as §1
Experiment [7] can be described thus: qHTS assay for small molecule agonists of retinoid X receptor alpha signaling (AID 588544; calls by dose curve;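 for activation: 0% = DMSO basal wells and 100% = reference agonist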). As to conditions: HEK293T RXRa-UAS-bla, beta-lactamase reporter, 18 h; 530 nm emission.
Experiment [8] concerns the target Retinoic acid receptor RXR-alpha (Homo sapiens) (UniProt P19793). The description is as above.
Experiment [9] deals with Thyroid hormone receptor beta (Homo sapiens) (UniProt P10828). As to the kind of experiment: qHTS assay for small molecule agonists of thyroid hormone receptor beta signaling (AID 588545; calls by dose curve;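 note: 0% = DMSO only and 100% = 10 nM T3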). The procedure, abridged:
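Compounds were tested as agonists in TR-UAS-bla-GripTite HEK 293 cells. After 18 hrs at 37 C, CCF4 substrate was added and fluorescence read after 2 hrs at room temperature.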

A short description of experiment [10]: qHTS assay for small molecule antagonists of retinoid X receptor alpha signaling (AID 588546; active = well fitted inhibition curve with a large enough effect in the signal ratio, with a control signal flat, not every such curve was filed as active; the % refers to the signal ratio;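 note: cells stimulated with 9-cis-retinoic acid as agonist; % is set by controls: 0 for no effect and ±100 for the full control effect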). The conditions noted are these: HEK293T RXRa-UAS-bla, beta-lactamase ratio, antagonist mode; measured here: W530 green channel, cytotoxicity proxy. In a few lines: (§2)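 Beta-lactamase reporter inhibition, read as CCF4 fluorescence ratio (ex 405, em 460/530 nm) after 2 h at RT. HEK293T UAS-bla cells, 2500/well, were stimulated with 9-cis-RA at 500 or 100 nM final alongside test compound for 18 h at 37 C.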

The target of experiment [11] is Retinoic acid receptor RXR-alpha (Homo sapiens) (UniProt P19793). The experiment is described as above. The conditions noted are these: HEK293T RXRa-UAS-bla, beta-lactamase ratio, antagonist mode. The procedure, abridged:
as §2

A short description of experiment [12]: qHTS assay for environmental chemicals that activate the Aryl hydrocarbon Receptor (AhR) signaling pathway (AID 651777). Note: % of control where 0% means no effect; nearly all actives have a fitted effect of over 15% in size. The conditions noted are these: 1A2-DRE human hepatoma cells, luciferase, 24 h; activation: stronger effect = higher value. In a few lines:
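Human hepatoma 1A2-DRE cells, stably carrying a dioxin response element and CYP1A2 promoter driving luciferase, were exposed to compounds for 24 hr at 37 C and 5% CO2. Luciferase signal was then read after 30 min One-Glo at room temperature.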

Experiment [13] deals with Peroxisome proliferator-activated receptor alpha (Homo sapiens) (UniProt Q07869). As to the kind of experiment: qHTS assay for small molecule agonists of the peroxisome proliferator-activated receptor alpha (PPARalpha) signaling pathway (AID 651778). Note: % of control where 0% means no effect. The conditions noted are these: PathHunter PPARalpha complementation, chemiluminescence, 6 h; max response: stronger effect = higher value. The procedure, abridged: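 Chemiluminescence from complemented enzyme reported PPARalpha activation in cells after 6 hr of compound treatment at 37 C. The detection reagent was incubated for 60 min at room temperature, and compounds were scored as agonists.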

Experiment [14] can be described thus: qHTS assay for small molecule agonists of the antioxidant response element (ARE) signaling pathway measured by Nrf2-dependant transcriptional activity (AID 720636; active = well fitted curve in the direction sought with a large enough effect in the repeat runs; an effect the other way counts as inactive or inconclusive; note: % of control where 0% means no effect). In a few lines:
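ARE-luc HepG2 cells carrying an Nrf2-responsive luciferase reporter were plated in medium with 1% dialyzed FBS, left 6 hr at 37 C to attach, then exposed to compound for 16 hr. Luciferase luminescence was read after ONE-Glo addition.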

A short description of experiment [15]: qHTS assay for small molecule agonists of the antioxidant response element (ARE) signaling pathway measured by Nrf2-dependant transcriptional activity - cell viability counter screen (AID 720653; active = well fitted curve in the direction sought with a large enough effect in the repeat runs; an effect the other way counts as inactive or inconclusive; note: % is set by controls: 0 for no effect and ±100 for the full control effect). The conditions noted are these: ARE-bla HepG2 viability, CellTiter-Glo ATP luminescence, 16 h; max response: stronger effect = lower value. The procedure, abridged: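 Cytotoxicity counter screen: intracellular ATP quantified by CellTiter-Glo luminescence in the same ARE-bla HepG2 plates, after 16 h compound exposure and a 2 h beta-lactamase substrate step.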

Experiment [16] is described as follows: qHTS assay for cell viability of HEK293 cells (AID 743288). Note: % is set by controls: 0 for no effect and ±100 for the full control effect; nearly all actives have a fitted effect of over 50% in size. The conditions noted are these: ATP luminescence (CellTiter-Glo), 18 h; max response: stronger effect = lower value. The procedure, abridged: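 Quantitative high-throughput screen: compounds were pinned onto parental HEK293 cells (2,000 per well) after a minimum 5 h settling at 37 C, incubated 18 h at 37 C, and intracellular ATP measured by luciferase luminescence.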

The nature of experiment [17]: qHTS assay for cell viability of the p53RE-bla HCT-116 cell line (AID 743292). Note: % is set by controls: 0 for no effect and ±100 for the full control effect; nearly all actives have a fitted effect of over 55% in size. In a few lines:
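CellSensor p53RE-bla HCT-116 cells, 4,000/well, preincubated 5 h at 37 C, then exposed to compounds in DMSO for 16 h at 37 C. Viability read as CellTiter-Glo luminescence (intracellular ATP) after 30 min at room temperature.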

Experiment [18] deals with Nuclear receptor subfamily 1 group I member 2 (Rattus norvegicus) (UniProt Q9R1A7). As to the kind of experiment: qHTS assay for small molecule activators of the rat pregnane X receptor (rPXR) signaling pathway (AID 651751; call rule not given here; note: 0% is about no effect). The conditions noted are these: rPXR reporter cells, luciferase (One-Glo), 24 h.
Experiment [19] in a line: qHTS assay for small molecule activators of the human pregnane X receptor (PXR) signaling pathway (AID 720659; call rule not given here; note: 0% is about no effect).
A short description of experiment [20]: qHTS assay for small molecule activators of the nuclear factor-kappa B (NF-kB) signaling pathway (AID 651749; active = well fitted activation curve with a large enough effect in the signal ratio; the % refers to the signal ratio; note: series mostly up to about 77 µM; % of control where 0% means no effect). As to conditions: NF-kB-bla ME-180 cells, beta-lactamase FRET ratio, 16 h; activation: stronger effect = higher value. In a few lines: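 Activation measured after 16 hr compound treatment at 37C, 5% CO2, of 2,000 ME-180 cells/well stably expressing an NF-kB response element–driven beta-lactamase reporter, via FRET-disruption fluorescence.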

SMILES strings stand for the structures. Results filed as inconclusive are left out. Calls of active or inactive are those of the source. Unless noted, calls come from the whole dose curve; as a rule, active = well fitted curve in the direction sought with a large enough effect; inconclusive = small, poorly fitted or top-dose-only effect, or another doubt; inactive = no such curve, though single readings can be large; an effect the other way counts as inactive or inconclusive.

Sequence of Glucocorticoid receptor (Homo sapiens) (P04150 whole entry, looked up): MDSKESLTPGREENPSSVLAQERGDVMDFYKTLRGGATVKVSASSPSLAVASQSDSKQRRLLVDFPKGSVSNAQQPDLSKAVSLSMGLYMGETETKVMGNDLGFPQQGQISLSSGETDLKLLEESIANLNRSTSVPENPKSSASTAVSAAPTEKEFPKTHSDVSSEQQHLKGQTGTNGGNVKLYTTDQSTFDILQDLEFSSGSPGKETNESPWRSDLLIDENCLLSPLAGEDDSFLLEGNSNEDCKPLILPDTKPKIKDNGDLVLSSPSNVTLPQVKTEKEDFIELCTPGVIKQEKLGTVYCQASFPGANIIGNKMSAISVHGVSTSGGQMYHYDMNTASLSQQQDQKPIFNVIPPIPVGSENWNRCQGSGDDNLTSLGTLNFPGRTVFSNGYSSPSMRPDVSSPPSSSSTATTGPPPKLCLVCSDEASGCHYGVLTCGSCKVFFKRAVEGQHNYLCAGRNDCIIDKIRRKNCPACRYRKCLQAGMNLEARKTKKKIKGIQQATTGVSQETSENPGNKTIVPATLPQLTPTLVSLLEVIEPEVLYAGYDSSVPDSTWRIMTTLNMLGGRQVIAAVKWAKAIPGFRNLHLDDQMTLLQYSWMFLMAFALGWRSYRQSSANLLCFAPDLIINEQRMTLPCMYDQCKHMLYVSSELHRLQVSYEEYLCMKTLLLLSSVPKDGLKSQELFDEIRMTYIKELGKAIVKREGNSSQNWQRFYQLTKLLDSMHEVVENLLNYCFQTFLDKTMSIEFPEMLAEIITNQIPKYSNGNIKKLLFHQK
Sequence of Peroxisome proliferator-activated receptor alpha (Homo sapiens) (Q07869 whole entry, looked up): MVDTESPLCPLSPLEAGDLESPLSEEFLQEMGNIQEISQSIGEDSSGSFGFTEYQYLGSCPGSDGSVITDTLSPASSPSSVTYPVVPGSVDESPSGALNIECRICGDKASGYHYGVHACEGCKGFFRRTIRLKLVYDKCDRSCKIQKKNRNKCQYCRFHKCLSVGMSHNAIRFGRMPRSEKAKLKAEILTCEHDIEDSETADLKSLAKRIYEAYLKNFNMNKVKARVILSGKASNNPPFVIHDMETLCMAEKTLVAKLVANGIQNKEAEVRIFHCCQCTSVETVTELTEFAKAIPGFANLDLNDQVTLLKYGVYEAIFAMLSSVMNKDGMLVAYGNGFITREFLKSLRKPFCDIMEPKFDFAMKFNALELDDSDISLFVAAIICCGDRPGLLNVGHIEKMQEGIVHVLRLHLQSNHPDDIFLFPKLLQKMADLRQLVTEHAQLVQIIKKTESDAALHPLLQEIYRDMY
Sequence of Retinoic acid receptor RXR-alpha (Homo sapiens) (P19793 whole entry, looked up): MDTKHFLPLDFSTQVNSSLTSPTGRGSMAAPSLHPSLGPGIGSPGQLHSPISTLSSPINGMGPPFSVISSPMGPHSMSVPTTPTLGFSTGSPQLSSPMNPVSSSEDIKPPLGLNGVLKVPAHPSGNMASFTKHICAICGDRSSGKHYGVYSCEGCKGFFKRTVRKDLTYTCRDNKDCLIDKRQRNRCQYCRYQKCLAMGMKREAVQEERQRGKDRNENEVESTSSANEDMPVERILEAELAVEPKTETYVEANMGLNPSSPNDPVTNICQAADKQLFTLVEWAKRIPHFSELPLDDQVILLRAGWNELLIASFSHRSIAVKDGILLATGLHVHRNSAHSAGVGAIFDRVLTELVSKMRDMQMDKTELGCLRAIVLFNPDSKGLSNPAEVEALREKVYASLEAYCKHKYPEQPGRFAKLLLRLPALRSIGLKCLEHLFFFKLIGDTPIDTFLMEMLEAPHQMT
Sequence of Nuclear receptor subfamily 1 group I member 2 (Rattus norvegicus) (Q9R1A7 whole entry, looked up): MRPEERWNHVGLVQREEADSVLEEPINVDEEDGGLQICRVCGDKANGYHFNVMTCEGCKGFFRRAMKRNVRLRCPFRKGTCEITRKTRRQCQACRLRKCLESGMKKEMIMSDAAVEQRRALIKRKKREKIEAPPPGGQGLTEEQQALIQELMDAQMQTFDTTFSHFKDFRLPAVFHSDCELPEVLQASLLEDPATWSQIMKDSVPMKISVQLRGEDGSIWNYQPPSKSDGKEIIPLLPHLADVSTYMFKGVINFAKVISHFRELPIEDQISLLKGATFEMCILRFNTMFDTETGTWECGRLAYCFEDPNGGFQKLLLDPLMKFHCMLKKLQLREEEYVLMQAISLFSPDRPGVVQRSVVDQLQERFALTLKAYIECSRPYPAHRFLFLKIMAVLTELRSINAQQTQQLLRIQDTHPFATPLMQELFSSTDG
Sequence of Estrogen receptor (Homo sapiens) (P03372 whole entry, looked up): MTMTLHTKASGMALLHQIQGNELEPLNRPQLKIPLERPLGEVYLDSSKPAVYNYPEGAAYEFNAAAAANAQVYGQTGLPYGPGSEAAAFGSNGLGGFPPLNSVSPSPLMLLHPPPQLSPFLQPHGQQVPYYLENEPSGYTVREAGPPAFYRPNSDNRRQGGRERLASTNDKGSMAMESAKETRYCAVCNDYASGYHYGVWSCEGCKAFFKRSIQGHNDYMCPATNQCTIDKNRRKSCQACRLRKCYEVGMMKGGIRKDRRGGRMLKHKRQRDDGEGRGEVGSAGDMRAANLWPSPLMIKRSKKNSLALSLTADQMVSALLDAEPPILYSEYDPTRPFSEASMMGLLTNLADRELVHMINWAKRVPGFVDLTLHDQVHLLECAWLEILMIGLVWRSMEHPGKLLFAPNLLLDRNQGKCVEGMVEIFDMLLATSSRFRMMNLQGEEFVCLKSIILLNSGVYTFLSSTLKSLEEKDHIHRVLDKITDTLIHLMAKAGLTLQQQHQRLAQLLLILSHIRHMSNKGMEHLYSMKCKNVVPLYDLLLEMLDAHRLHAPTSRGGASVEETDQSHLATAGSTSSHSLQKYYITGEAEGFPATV
Sequence of Peroxisome proliferator-activated receptor delta (Homo sapiens) (Q03181 whole entry, looked up): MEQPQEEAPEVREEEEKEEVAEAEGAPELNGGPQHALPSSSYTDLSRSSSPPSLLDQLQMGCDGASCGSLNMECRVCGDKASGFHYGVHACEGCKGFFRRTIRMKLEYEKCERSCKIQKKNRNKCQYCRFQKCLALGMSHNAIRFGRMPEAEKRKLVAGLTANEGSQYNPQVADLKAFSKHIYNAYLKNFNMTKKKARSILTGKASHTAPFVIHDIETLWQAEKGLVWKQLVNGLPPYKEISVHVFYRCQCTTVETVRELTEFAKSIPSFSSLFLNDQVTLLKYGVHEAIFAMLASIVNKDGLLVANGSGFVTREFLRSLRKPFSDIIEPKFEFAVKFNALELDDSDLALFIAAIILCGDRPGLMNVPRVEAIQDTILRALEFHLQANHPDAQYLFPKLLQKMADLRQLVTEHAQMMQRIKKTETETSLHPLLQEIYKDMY
Sequence of Thyroid hormone receptor beta (Homo sapiens) (P10828 whole entry, looked up): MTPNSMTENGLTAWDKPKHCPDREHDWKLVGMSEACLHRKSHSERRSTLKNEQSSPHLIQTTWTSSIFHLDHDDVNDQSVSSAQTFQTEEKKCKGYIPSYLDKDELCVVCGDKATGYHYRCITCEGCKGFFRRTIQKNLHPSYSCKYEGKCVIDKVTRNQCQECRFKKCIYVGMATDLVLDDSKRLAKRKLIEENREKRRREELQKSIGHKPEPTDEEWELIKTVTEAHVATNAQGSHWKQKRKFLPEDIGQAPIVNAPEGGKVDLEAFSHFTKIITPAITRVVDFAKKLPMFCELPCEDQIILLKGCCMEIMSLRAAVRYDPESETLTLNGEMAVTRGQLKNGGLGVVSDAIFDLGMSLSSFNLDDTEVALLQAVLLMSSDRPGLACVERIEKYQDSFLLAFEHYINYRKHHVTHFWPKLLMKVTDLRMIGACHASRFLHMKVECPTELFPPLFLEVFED

Consider `C=C[Si](OCCOC)(OCCOC)OCCOC`, for which the Potency entry in experiment [1], in [2], in experiment [4], in experiment [6], in experiment [8] and in experiment [9] was “inactive” each time. Also, the Potency result in experiment [14] and in experiment [17] was “inactive” each time. For the same compound, the activation in experiment [3] was -9.96% (inactive); in experiment [12], 0.581% (inactive). Besides, the max response is 25.9% in experiment [5]; -7.07% in experiment [7]; -8.04% in [10]; 2.22% (inactive) in experiment [11]; -0.929% (inactive) in experiment [13]; 15.4% (inactive) in experiment [15]. Moreover, the max response in [16] was -9.27% (inactive); in [18], 1.26% (inactive). For the same compound, the result in [19] was inactive.
On to `Cc1ccc(S(=O)(=O)N=C=O)cc1`, for which the Potency result in [1], in [2], in [4], in [6], in experiment [8] and in experiment [9] was “inactive” each time. Moreover, the results for the activation in experiment [3], in experiment [20] and in experiment [12] were 20.2% (inactive), -0.506% (inactive) and -0.31% (inactive), respectively. The max response is 5.8% in experiment [5]; 15.4% in experiment [7]; -8.47% in experiment [10]; 12.7% (inactive) in experiment [11]; -0.858% (inactive) in experiment [13]; -7.8% (inactive) in experiment [15]. For the same compound, the max response is -6.04% (inactive) in [16] and -1.2% (inactive) in experiment [18]. In addition, in experiment [19], the call was inactive.
Take `CC/C=C\CCOC(=O)c1ccccc1O`: the Potency entry in [1], in experiment [4], in [6], in experiment [8], in [9] and in experiment [14] was “inactive” each time. The Potency entry in experiment [17] is “inactive”. Also, the Potency in [2] was 25.1 µM (active). The figures for the activation in [3], in experiment [20] and in experiment [12] were -3.47% (inactive), -0.397% (inactive) and 1.45% (inactive), respectively. Besides, the max response in experiment [5] was -19.1%; in experiment [7], -9.64%; in experiment [10], -7.38%; in experiment [11], 0.792% (inactive); in experiment [13], 0.589% (inactive); in experiment [15], 6.72% (inactive). Also, the max response in experiment [16] was 0.746% (inactive); in experiment [18] it was 5.21% (inactive). Also, the result in experiment [19] was inactive.
In the case of `CC(C)C(=O)OCC(C)(C)C(O)C(C)C` (stereo not drawn), the Potency result in [1], in experiment [2], in [4], in experiment [6], in [8] and in experiment [9] was “inactive” throughout. Besides, the Potency result in experiment [14] and in [17] was “inactive” in each case. In addition, the activation in experiment [3] is -3.75% (inactive); in experiment [20], -1.26% (inactive); in [12], -2.96% (inactive). For the same compound, the max response in experiment [5] is 1.76%; in experiment [7], 6.96%; in experiment [10], -13.9%; in [11], -10.9% (inactive); in experiment [15], -3.28% (inactive); in experiment [16] it was -9.28% (inactive). Further, the max response in [18] is -1.98% (inactive). Besides, the call in experiment [19] was inactive.
As for `CCCCCCCCCCCO`, the Potency entry in experiment [1], in experiment [2], in [6], in experiment [8], in experiment [9] and in experiment [17] was “inactive” each time. Besides, the max response is -7.63% in [5]; -10.8% in experiment [7]; 1.65% (inactive) in [13]; 3.39% (inactive) in [15]; 4.45% (inactive) in [16]; 2% (inactive) in experiment [18]. Also, the activation in experiment [20] is 0.0542% (inactive); in experiment [12], -0.0375% (inactive).
Turning to `c1cc(-c2ccncc2)ccn1`, the Potency entry in experiment [1], in [2], in [4], in experiment [8], in experiment [9] and in experiment [14] was “inactive” throughout. Further, the Potency entry in experiment [17] was “inactive”. For the same compound, the activation in experiment [3] was -9.26% (inactive); in [20], -1.45% (inactive); in experiment [12] it was 0.354% (inactive). In addition, the max response in experiment [7] was 22%; in [10], 17.1%; in experiment [11] it was -37.6% (inactive); in experiment [13], 0.638% (inactive); in [15] it was -5.96% (inactive); in [16], -10.3% (inactive). The max response in [18] is -2.25% (inactive). Moreover, the call in experiment [19] was inactive.

Source of the values: PubChem BioAssay (NCATS).
